# Source: PubChem (National Center for Advancing Translational Sciences (NCATS))
# Sampled rows, rich in hits. Any-hit rate of the full collection: about 20%.
# CHX counter: counter-screen hit for Shiga toxin inhibitors, cycloheximide. cell reporter, cycloheximide protein synthesis inhibition counterscreen. max response, %. 300,000 compounds, 12% hits. AID 2314; in the data active = max response mostly above about 13%, no sharp cut-off; inactive = mostly below about 14%; also: read at 38.3 µM for the half of the compounds with a filed dose
# HCMV antiviral: inhibitors of human cytomegalovirus | 410,000 compounds, 4.5% hits | HFF cells, HCMV-luciferase reporter, 72 h; active compounds read low | activity change, negative = inhibition, % at 57.5 µM; in the data active = activity change below about -60%; inconclusive = no clear call, values can overlap the other calls; inactive = above about -39%
#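 Steps: HFFs plated, 16 h 37C; compounds added; HCMV-luciferase added to MOI 1 PFU/cell; 72 h 37C; OneGlo reagent, 5 min room temperature; luminescence read, normalized to controls.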
# Shiga inhibitor: Shiga toxin inhibition; AID 2315; 290,000 compounds, 9.2% hits; Vero cells, Shiga toxin protein synthesis inhibition reporter; inhibition, % at 38.7 µM; in the data active = inhibition mostly above about 28%, no sharp cut-off; inactive = mostly below about 43%
# Pf growth 96h: P. falciparum growth inhibition at 96 hour, primary screen for plastid delayed-death inhibitors | P. falciparum luciferase reporter growth, 96 h | Potency, µM (highest dose often 28.7 µM), usual class: inhibitors | 320,000 compounds, 6.9% hits | AID 504834
#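 Infected RBCs, 2% Hct / 0.05% parasitemia final; luciferase-reporter P. falciparum; cpd 96 h, 37 C, 5% CO2; luciferase detection reagent; luminescence.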
# Pf growth 48h: inhibits P. falciparum growth in the first generation, 48 h; P. falciparum luciferase growth in erythrocytes, 48 h; 310,000 compounds, 5.9% hits; Potency, µM (top dose mostly 28.7 µM), most hits filed as inhibitors
#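 Parasite viability was followed by luminescence of a genomically integrated firefly luciferase. Cultures held 0.1% parasitemia at 2% hematocrit (final), incubated under 5% CO2 at 37 C.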
# Numbers stand for hits; 0 = inactive; ? = inconclusive; - = no result shown; [ ] = dose if it differs, or a comment. Unless noted, calls follow the shape of the dose curve; as a rule, active = well fitted inhibition curve with a large enough effect; inconclusive = small, poorly fitted or top-dose-only effect, or another doubt; inactive = no such curve, though single readings can be large or run the other way.
SMILES,CHX counter,HCMV antiviral,Shiga inhibitor,Pf growth 96h,Pf growth 48h
O=C(OCC1CC(c2ccccc2)=NO1)c1ccco1 (centres undefined),54.0,0,93.0,0,0
Cc1ccc(-n2c(C)cc(C3N=C(N)Nc4nc5ccccc5n43)c2C)c(C)c1 (centres undefined),0,0,0,0,8.3µM
CCn1nc(C(=O)OCC(=O)N2CC(=O)Nc3ccccc32)c2ccccc2c1=O,0,0,0,0,0
CCN(CC)CCCCN1c2ccccc2Sc2ccccc21,0,0,0,0,?
Cc1ccc(C2/C(=C(\O)c3ccc4c(c3)OCCO4)C(=O)C(=O)N2CC2CCCO2)cc1 (centres undefined),0,0,0,?,0
CC(C)CSc1nnc(-c2ccccc2)c(-c2ccccc2)n1,-,0,-,-,-
COc1ccc(/C=N/N(C(C)=O)c2nc(-c3ccc(C)cc3)cs2)cc1,0,0,0,?,?
COc1ccc2c(c1)C(CC(C)=O)N(c1ccc(-c3cccnc3)cc1)C(c1ccsc1)=C2 (centres undefined),-,0,-,-,-
O=C(CSC1=NCCS1)Nc1nc2c(s1)CCCC2,39,-73,99,?,0
CC(C)(C)C(=O)OCc1nc(-c2ccc(C(F)(F)F)cc2)cs1,18.9,0,0,0,0
CCN(CC)c1ccc(N=Cc2c(O)n(-c3ccc(OC)cc3)c(=O)[nH]c2=O)cc1,0,0,0,10µM,-
COc1ccc(C(=O)NCCOC(C)C)cc1OC1CCN(C(C)=O)CC1,0,0,0,10.4µM,0
CC1=C(c2ccc(C(C)C)cc2)S(=O)(=O)NC1=NCc1ccc(Cl)cc1,-,0,-,-,-
CC(C)(C)C(=O)N1CCN(c2ncnc3scc(-c4ccccc4)c23)CC1,0,-70,0,13µM,-
Cc1nn(C)cc1CN(C)Cc1ccc(OCC(O)CN2CCCCC2)cc1 (centres undefined),0,0,0,?,?
Cc1ccc(CSc2nnc(-n3c(=O)c(C#N)cc4c(=O)n5cc(C)ccc5nc43)s2)cc1,-,0,-,-,-
O=C(O)c1ccc([N+](=O)[O-])cc1-c1cc([N+](=O)[O-])ccc1C(=O)O,-,0,-,-,-
CC1CC(C)CN(C(=O)CSC2=Nc3ccccc3C3=NC(Cc4c[nH]c5ccccc45)C(=O)N23)C1 (centres undefined),0,-,0,5.22µM,-
CCCCN=Cc1sc2ccc(OCC)cc2c1O,69,0,67,?,0
COc1ccc(C)cc1NC(=O)CN1CCN(c2ccccc2F)CC1,0,0,0,0,13.1µM
CC(C)=CCc1c2c(c3occ(-c4ccc(O)c(O)c4)c(=O)c3c1O)C=CC(C)(C)O2,-,0,-,-,-
CCOC(=O)c1ccccc1NC(=O)n1ncc2cc(Cl)ccc21,-,0,-,-,-
CC/C(=N/NC(=O)c1ccccc1)c1ccc(OCCN2CCOCC2)cc1,70,0,80,0,0
COc1ccc(/C=c2\s/c(=C\C(=O)C(C)(C)C)[nH]c2=O)cc1O,14.5,0,0,4.15µM,?
Cc1nnc(SCc2cc(=O)[nH]c(/N=C(\N)Nc3ccccc3)n2)s1,0,0,0,?,0
SMILES,CHX counter,HCMV antiviral,Shiga inhibitor,Pf growth 96h,Pf growth 48h
Cc1cccn2c(=O)c3cc(C(=O)NCCN4CCOCC4)c(=N)n(Cc4ccc(F)cc4)c3nc12,0,-100,0,3.7µM,?
O=C(CSc1nnc(C2CCCCC2)n1Cc1ccccc1)NCc1ccco1,16,0,0,-,0
CC(=O)Nc1ccc(OCC(=O)NCCc2ccc(Cl)cc2)cc1,0,0,0,13.1µM,0
CCCCn1c(-c2ccccc2)cnc1SCC(=O)NCCc1ccc(OC)c(OC)c1,21,0,132,0,0
CCCCn1nc(C(=O)Nc2cc(C(F)(F)F)ccc2N2CCOCC2)ccc1=O,-,0,-,?,12µM
CCOc1cc(CNc2ccc3c(c2)CCC3)ccc1OC,35,-,0,0,-
CCOC(=O)c1ccccc1NC(=O)CSc1cn(CC(=O)N2CCCCCC2)c2ccccc12,-,0,-,-,-
CCOC(=O)c1ccc(-n2c(=O)[nH]c3ccccc3c2=O)cc1,0,0,0,?,-
CCOC(=O)N1CCC(n2c(SCC(=O)Nc3ccccc3OC)nc3ccccc3c2=O)CC1,0,?,0,0,10µM
CNc1ncnc(Sc2nc(N)nc3nc[nH]c23)c1[N+](=O)[O-],-,-77,-,-,-
CC/C(=N\n1nnnc1Nc1ccccc1)c1ccccc1,0,0,0,0,10µM
CSc1ccccc1NC(=O)COC(=O)CCc1ccccc1,0,-61.5,0,0,0
Cc1ccn2cc(CSc3ccccc3N)nc2c1,46,0,105,0,0
O=C(Nc1ccc(C(=O)NCCCN2CCCCC2)cc1)C1=CSCCO1,0,0,0,?,0
O=[N+]([O-])c1ccc(N/N=C/c2cn(-c3ccccc3)nc2-c2ccccc2)cc1,0,0,30.8,4.65µM,13.1µM
C/C(=N\NC(=S)Nc1cc(S(=O)(=O)N2CCOCC2)ccc1Cl)c1ccccc1F,59,-92,75,0,0
COC(=O)CN(C(=S)Nc1ccc(F)cc1)C1CC(=O)N(c2ccc(OC)cc2)C1=O (centres undefined),0,0,0,0,0
CC(C)(C)c1ccc(C(CC(=O)O)NC(=O)CCCc2ccccc2)cc1 (centres undefined),0,0,0,0,0
CC(C)[C@H](NC(=O)OCc1ccccc1)C(=O)NC(C=O)Cc1ccccc1 (some centres undefined),-,-,-,3.7µM,1.31µM
Oc1ccc(-c2cnc3ccccc3n2)cc1,-,0,-,-,-
O=c1[nH]c2ccccc2nc1/C=C(\O)C(F)F,0,0,0,?,?
O=C(COc1ccccc1)Nc1cc(S(=O)(=O)N2CCOCC2)ccc1N1CCCC1,-,0,-,?,?
CCCCNC(=O)CC1N=C2c3ccccc3N=C(SCC(=O)Nc3ccc(OC)cc3)N2C1=O (centres undefined),0,0,0,10.4µM,?
Cc1ccc(NC(=O)NCc2ccccn2)c(C)c1,0,0,0,?,0
[O-]/C(=C(\C(=S)Nc1ccc(SC(F)F)cc1)[n+]1ccccc1)c1ccc(Cl)cc1Cl,0,-63,0,?,0
SMILES,CHX counter,HCMV antiviral,Shiga inhibitor,Pf growth 96h,Pf growth 48h
Cc1ccc(CNc2ccc(-c3nc(-c4ccccn4)no3)cc2[N+](=O)[O-])cc1,-,0,-,-,-
COc1cccc(-c2cc(C(F)(F)F)n3nc(N)nc3n2)c1,0,0,0,0,0
COc1ccc(-c2cc(C#N)nc(N3CCN(C)CC3)n2)cc1,0,0,0,?,0
COc1cc2c(cc1NC(=O)Cc1ccc(C)cc1)oc1ccccc12,73.1,0,93.2,0,0
CCCN1Cc2cccc(C(=O)Nc3ccccc3F)c2C1=O,-,0,-,-,-
CC1Cc2cc(C(=O)O)ccc2O1 (centres undefined),0,0,0,0,0
O=C(Nn1c(SCc2cccc([N+](=O)[O-])c2)nc2ccccc2c1=O)c1ccccc1,81.2,0,123.1,0,0
c1ccc(-c2cnnc(SCc3cn4cccnc4n3)n2)cc1,0,0,0,9.3µM,10µM
CCOc1ccc(CN(C(=O)c2cc3ccccc3oc2=O)C2CC2)cc1,0,0,0,0,12µM
CCOC(=O)c1cccc(NC(=O)Cn2c(=O)nc(-c3ccccc3)c3ccccc32)c1,-,0,-,-,-
COc1ccccc1CNc1ccc(Br)cn1,50,0,99,?,0[0.00184 µM]
CC(=O)Nc1ccc(S(=O)(=O)NCCCc2ccccc2)cc1,0,0,-,0,0
O=C1NC(c2ccc3c(c2)OCO3)Nc2ccccc21 (centres undefined),0,0,0,?,0
OCCCNc1ncnc2c1cnn2-c1ccc(Cl)cc1,52,0,75,0,0[0.00184 µM]
Cc1ccc([N+](=O)[O-])cc1N/C=C/C(=O)c1ccco1,65,0,125,0,0
